These compounds were tested against T1, Tyrosyl-tRNA synthetase, putative (Trypanosoma cruzi (strain CL Brener)) (UniProt Q4DSP6) (assay: Trypanosoma cruzi tyrosyl tRNA synthetase (TcYRS) SOP). Settings: 30 µM.
T1 sequence (whole entry): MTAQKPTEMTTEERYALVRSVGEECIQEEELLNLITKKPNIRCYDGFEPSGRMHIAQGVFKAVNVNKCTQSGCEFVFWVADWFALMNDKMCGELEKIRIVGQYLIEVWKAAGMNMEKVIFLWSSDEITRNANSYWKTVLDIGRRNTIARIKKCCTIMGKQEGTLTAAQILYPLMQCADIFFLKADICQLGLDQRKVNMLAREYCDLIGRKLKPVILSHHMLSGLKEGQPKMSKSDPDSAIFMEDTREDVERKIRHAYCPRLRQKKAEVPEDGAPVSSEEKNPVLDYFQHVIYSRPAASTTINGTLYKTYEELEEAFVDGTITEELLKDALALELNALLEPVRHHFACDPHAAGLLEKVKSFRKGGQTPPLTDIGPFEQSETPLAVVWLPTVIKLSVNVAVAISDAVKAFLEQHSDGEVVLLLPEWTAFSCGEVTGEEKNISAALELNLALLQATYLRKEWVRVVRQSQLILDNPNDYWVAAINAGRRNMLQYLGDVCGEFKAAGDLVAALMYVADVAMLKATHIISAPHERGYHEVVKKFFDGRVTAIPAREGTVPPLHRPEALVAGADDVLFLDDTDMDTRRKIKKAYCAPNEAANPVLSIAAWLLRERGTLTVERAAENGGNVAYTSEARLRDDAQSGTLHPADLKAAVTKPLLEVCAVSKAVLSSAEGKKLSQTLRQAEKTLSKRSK
Assay type: functional
Set-up: scale not given: direction of the effect not stated beside the values

Compound | Percent Effect [%]
Cc1cccc(CN2C(=O)CCC23CCN(Cc2cccn2C)CC3)n1 | 22.5
CCC(=O)N1CCCC1c1nccnc1Nc1nc(C)cc(C)n1 (stereo not drawn) | 7.5
CNc1cncc(C2CCCN2Cc2c[nH]cn2)n1 (stereo not drawn) | 15
Cc1cc(C)n(CC2CN(Cc3nc(-c4ccco4)no3)CCO2)n1 (stereo not drawn) | 23.5
CCCc1nc(C)c(C(=O)NCCN2CCN(CC)CC2)s1 | 9.41
Fc1cnc(N2CCOCC3(CCCN(c4nncs4)C3)C2)nc1 (stereo not drawn) | 7.69
O=C(c1ccccn1)N1Cc2nccn2CC(CN2CCOCC2)C1 (stereo not drawn) | 15.4
COC(=O)c1cccn1C1CCN(Cc2ccccc2)CC1 | 11.8
CCOC1CCCN(C(=O)c2sccc2-n2cnnn2)C1 (stereo not drawn) | 22.9
CN(C)CC1CN(Cc2coc(-c3ccccc3Cl)n2)CCO1 (stereo not drawn) | 5.13
CCc1cc(O)nc(C2CCCN2C(=O)c2cccnc2)n1 (stereo not drawn) | 5
CC(Cn1cccn1)NC(=O)Cc1cccs1 (stereo not drawn) | 7.69
COc1ccc(F)cc1C(=O)N(C)Cc1cc(C)on1 | 13.2
CNc1cc(N2CCCC2CNCc2cnc(C)cn2)ncn1 (stereo not drawn) | 1.21
CN(Cc1ccco1)[C@@H]1CN(Cc2ccc(F)cc2)C[C@@H]2CCCO[C@@H]21 | 12.8
CC(C)(O)CN1CCN(C(=O)c2cccnc2O)CC1 | 1.21
O=C(N1CCCC1)N1CCC2(CCCN(CCOc3ccccc3)C2)C1 (stereo not drawn) | 2.5
CC(C(=O)N1CCCC1)N1CCC(c2nccn2Cc2cscn2)CC1 (stereo not drawn) | 12.2
Cc1ccc(NC2CCN(C(=O)c3cccc4ncccc34)CC2)nn1 | 15.4
COc1cc(CNCc2ccc(NC(=O)NC(C)C)cc2)cc(OC)c1 | 30.6

Compound | Percent Effect [%]
O=C(c1cnco1)N1CCCC(Cc2nccs2)C1 (stereo not drawn) | 15
CCS(=O)(=O)N(C)CC(=O)Nc1ccc(Br)cn1 | 12.8
Cn1cc(NC(=O)N2CCC(c3ccccc3)CC2)ccc1=O | 6.02
Cc1ncc(S(C)(=O)=O)c(C2CCCNC2)n1 (stereo not drawn) | 12.2
COC(=O)COc1cccc(NS(=O)(=O)c2cc(C(=O)O)cs2)c1 | 20.5
CC(C)c1cc(N2CCN(c3ccc(O)cc3)CC2)n2nccc2n1 | 34.1
CC(=O)NC1CCCN(C(=O)NCc2cccnc2-n2cccn2)C1 (stereo not drawn) | 7.69
Cc1noc(C)c1CN(C)C(=O)NC1CCN(c2ncccn2)CC1 | 20.5
FC(F)(F)Cn1ccnc1CN1CCCC1c1noc(C2CC2)n1 (stereo not drawn) | 15.4
NC[C@H]1CC[C@H](C(NC(=O)c2ccccc2)c2ccccn2)CC1 (stereo partly drawn) | 25
CCc1nc(C2CCCN2C(=O)CCCn2cccn2)no1 (stereo not drawn) | 4.71
CN(C)CC1CN(Cc2nnc(-c3ccccc3Cl)o2)CCO1 (stereo not drawn) | 0
c1csc(-c2nc(CN3CCn4c(nnc4C4CC4)C3)co2)c1 | 5.13
CCNC(=O)[C@@H]1C[C@H](NC(=O)Cc2ccsc2)CN1Cc1ccc(C)o1 | 21.9
CCOc1ncccc1NC(=O)NC1CCCN(c2ncccn2)C1 (stereo not drawn) | 30.6
CC(=O)N1CCCC1c1csc(Nc2cnccn2)n1 (stereo not drawn) | 10
CCOC1COC2(CCN(S(=O)(=O)c3cccc(F)c3)CC2)C1 (stereo not drawn) | 7.69
O=c1c2ccccc2nc2n1C(CSc1ccc(Cl)cc1Cl)CN2 (stereo not drawn) | 10
c1ccc(OC2CCCC2)c(CNC2CCc3ncnn3C2)c1 (stereo not drawn) | 18.1

These compounds were tested against Chromo domain-containing protein 1 (Saccharomyces cerevisiae (strain ATCC 204508 / S288c) (Baker's yeast)) (UniProt P32657) (assay: ScCHD-1 Enzyme Inhibition Assay). Settings: 30 µM.
Assay type: functional
Set-up: scale not given: direction of the effect not stated beside the values

Sequence of Chromo domain-containing protein 1 (Saccharomyces cerevisiae (strain ATCC 204508 / S288c) (Baker's yeast)) (P32657 whole entry, the tested form may be a part): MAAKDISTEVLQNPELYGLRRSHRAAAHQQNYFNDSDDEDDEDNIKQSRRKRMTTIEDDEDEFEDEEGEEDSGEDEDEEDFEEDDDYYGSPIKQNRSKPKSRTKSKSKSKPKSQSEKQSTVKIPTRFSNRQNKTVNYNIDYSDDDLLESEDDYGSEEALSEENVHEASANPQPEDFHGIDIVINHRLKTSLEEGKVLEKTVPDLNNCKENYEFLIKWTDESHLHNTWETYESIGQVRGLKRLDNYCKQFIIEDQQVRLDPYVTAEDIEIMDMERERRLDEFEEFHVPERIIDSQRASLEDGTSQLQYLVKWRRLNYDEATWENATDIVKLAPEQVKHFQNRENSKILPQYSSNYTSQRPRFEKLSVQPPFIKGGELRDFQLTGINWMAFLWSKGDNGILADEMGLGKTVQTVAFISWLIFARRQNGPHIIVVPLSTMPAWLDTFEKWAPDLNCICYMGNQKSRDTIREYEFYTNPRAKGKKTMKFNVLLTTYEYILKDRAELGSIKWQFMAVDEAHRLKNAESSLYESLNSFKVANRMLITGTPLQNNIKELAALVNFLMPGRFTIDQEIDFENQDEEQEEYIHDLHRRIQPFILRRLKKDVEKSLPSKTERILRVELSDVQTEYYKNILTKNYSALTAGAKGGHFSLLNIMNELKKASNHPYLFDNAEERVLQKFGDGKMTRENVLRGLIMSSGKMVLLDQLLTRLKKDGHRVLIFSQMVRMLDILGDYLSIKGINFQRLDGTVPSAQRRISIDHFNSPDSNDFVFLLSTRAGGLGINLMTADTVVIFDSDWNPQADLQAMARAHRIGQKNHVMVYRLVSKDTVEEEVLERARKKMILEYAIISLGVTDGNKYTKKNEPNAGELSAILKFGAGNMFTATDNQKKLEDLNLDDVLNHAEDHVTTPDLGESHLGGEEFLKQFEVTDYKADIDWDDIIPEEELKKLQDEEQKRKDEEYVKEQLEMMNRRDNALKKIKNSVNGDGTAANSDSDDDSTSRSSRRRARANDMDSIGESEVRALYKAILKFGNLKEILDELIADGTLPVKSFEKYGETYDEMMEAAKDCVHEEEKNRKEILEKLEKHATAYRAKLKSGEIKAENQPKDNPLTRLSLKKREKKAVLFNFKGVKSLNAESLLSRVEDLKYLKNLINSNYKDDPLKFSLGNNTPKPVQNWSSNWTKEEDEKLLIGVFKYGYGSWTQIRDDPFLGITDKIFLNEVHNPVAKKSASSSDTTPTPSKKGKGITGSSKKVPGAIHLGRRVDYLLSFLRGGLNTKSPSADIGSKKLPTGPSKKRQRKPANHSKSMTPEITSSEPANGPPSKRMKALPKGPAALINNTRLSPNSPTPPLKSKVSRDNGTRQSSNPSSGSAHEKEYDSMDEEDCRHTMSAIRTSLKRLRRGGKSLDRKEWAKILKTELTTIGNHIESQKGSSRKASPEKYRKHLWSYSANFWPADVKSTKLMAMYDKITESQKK

Compound | Percent Effect [%]
Cc1cccc(CN2C(=O)CCC23CCN(Cc2cccn2C)CC3)n1 | -11.1
CCC(=O)N1CCCC1c1nccnc1Nc1nc(C)cc(C)n1 (stereo not drawn) | -21.6
CNc1cncc(C2CCCN2Cc2c[nH]cn2)n1 (stereo not drawn) | -25.9
Cc1cc(C)n(CC2CN(Cc3nc(-c4ccco4)no3)CCO2)n1 (stereo not drawn) | -11.8
CCCc1nc(C)c(C(=O)NCCN2CCN(CC)CC2)s1 | 3.6
Fc1cnc(N2CCOCC3(CCCN(c4nncs4)C3)C2)nc1 (stereo not drawn) | 0.128
O=C(c1ccccn1)N1Cc2nccn2CC(CN2CCOCC2)C1 (stereo not drawn) | 1.74
COC(=O)c1cccn1C1CCN(Cc2ccccc2)CC1 | -3.52
CCOC1CCCN(C(=O)c2sccc2-n2cnnn2)C1 (stereo not drawn) | -4.42
CN(C)CC1CN(Cc2coc(-c3ccccc3Cl)n2)CCO1 (stereo not drawn) | -10.4
CCc1cc(O)nc(C2CCCN2C(=O)c2cccnc2)n1 (stereo not drawn) | -14.4
CC(Cn1cccn1)NC(=O)Cc1cccs1 (stereo not drawn) | -16
COc1ccc(F)cc1C(=O)N(C)Cc1cc(C)on1 | -1.49
CNc1cc(N2CCCC2CNCc2cnc(C)cn2)ncn1 (stereo not drawn) | 2.01
CN(Cc1ccco1)[C@@H]1CN(Cc2ccc(F)cc2)C[C@@H]2CCCO[C@@H]21 | -3.55
CC(C)(O)CN1CCN(C(=O)c2cccnc2O)CC1 | -0.501
O=C(N1CCCC1)N1CCC2(CCCN(CCOc3ccccc3)C2)C1 (stereo not drawn) | -13.4
CC(C(=O)N1CCCC1)N1CCC(c2nccn2Cc2cscn2)CC1 (stereo not drawn) | -3.89
Cc1ccc(NC2CCN(C(=O)c3cccc4ncccc34)CC2)nn1 | -8.9
COc1cc(CNCc2ccc(NC(=O)NC(C)C)cc2)cc(OC)c1 | -10.7

Compound | Percent Effect [%]
O=C(c1cnco1)N1CCCC(Cc2nccs2)C1 (stereo not drawn) | -20.4
CCS(=O)(=O)N(C)CC(=O)Nc1ccc(Br)cn1 | -8.92
Cn1cc(NC(=O)N2CCC(c3ccccc3)CC2)ccc1=O | 1.81
Cc1ncc(S(C)(=O)=O)c(C2CCCNC2)n1 (stereo not drawn) | 111
COC(=O)COc1cccc(NS(=O)(=O)c2cc(C(=O)O)cs2)c1 | -7.25
CC(C)c1cc(N2CCN(c3ccc(O)cc3)CC2)n2nccc2n1 | -3.77
CC(=O)NC1CCCN(C(=O)NCc2cccnc2-n2cccn2)C1 (stereo not drawn) | -8.06
Cc1noc(C)c1CN(C)C(=O)NC1CCN(c2ncccn2)CC1 | -9.27
FC(F)(F)Cn1ccnc1CN1CCCC1c1noc(C2CC2)n1 (stereo not drawn) | -9.44
NC[C@H]1CC[C@H](C(NC(=O)c2ccccc2)c2ccccn2)CC1 (stereo partly drawn) | -27.6
CCc1nc(C2CCCN2C(=O)CCCn2cccn2)no1 (stereo not drawn) | -9.39
CN(C)CC1CN(Cc2nnc(-c3ccccc3Cl)o2)CCO1 (stereo not drawn) | -11.7
c1csc(-c2nc(CN3CCn4c(nnc4C4CC4)C3)co2)c1 | -5.6
CCNC(=O)[C@@H]1C[C@H](NC(=O)Cc2ccsc2)CN1Cc1ccc(C)o1 | 80.5
CCOc1ncccc1NC(=O)NC1CCCN(c2ncccn2)C1 (stereo not drawn) | -4.97
CC(=O)N1CCCC1c1csc(Nc2cnccn2)n1 (stereo not drawn) | -25.7
CCOC1COC2(CCN(S(=O)(=O)c3cccc(F)c3)CC2)C1 (stereo not drawn) | -3.54
O=c1c2ccccc2nc2n1C(CSc1ccc(Cl)cc1Cl)CN2 (stereo not drawn) | -2.41
c1ccc(OC2CCCC2)c(CNC2CCc3ncnn3C2)c1 (stereo not drawn) | -3.21
